Measured values published in PubChem BioAssay (NCATS).
Inconclusive results are not listed. Active and inactive are the calls of the source. The call rests on the fitted dose curve; in most records, active means well fitted curve in the direction sought with a large enough effect; inconclusive means small, poorly fitted or top-dose-only effect, or another doubt; inactive means no such curve, though single readings can be large; an effect the other way counts as inactive or inconclusive.

Columns and labels:
[1] = target: ATP-dependent 6-phosphofructokinase (Trypanosoma brucei brucei) (UniProt O15648); test: qHTS Assay to Find Inhibitors of T. brucei phosphofructokinase: hit validation (AID 492961);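 further: luminescence reports ADP formed as PFK phosphorylates fructose-6-phosphate with ATP; on the % scale 0 is the no-effect control and ±100 the full control effect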
Method in brief: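 PFK 1.25 nM, F6P 0.5 mM, ATP 0.1 mM, MgCl2 5 mM, 0.1 M TEA pH 8.0, Tween20 0.01%, BSA 0.1%; 45 min RT. ADP-Glo two-step detection, luminescence. qHTS titration; curve fitting with curve-class categorization.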

[2] = qHTS profiling for inhibitors of Plasmodium falciparum proliferation (AID 504749); further: potency means the concentration at half of the fitted maximal effect;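 on activity, negative = inhibition: 0% = DMSO vehicle and full inhibition = artemisinin control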; on all read-outs here: nearly all actives have a fitted effect of over 60% in size; details: P. falciparum in erythrocytes, SYBR Green DNA, 72 h; for activity, negative = inhibition: at 28.7 µM (top of the series)
Method in brief: (§1)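 Quantitative HTS: compounds pinned into medium, infected erythrocytes added (0.3% parasitemia, 2.5% hematocrit), 72 h culture at 37 C under 5% CO2. Saponin/Triton lysis with SYBR Green I, overnight RT, then fluorescence read.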

[3] = system: 3D7; test: as above; details: P. falciparum in erythrocytes, SYBR Green DNA, 72 h; series mostly up to 28.7 µM
Method in brief: as §1

[4] = system: 7G8; test: as above; details: P. falciparum in erythrocytes, SYBR Green DNA, 72 h; series mostly up to 28.7 µM
Method in brief: as §1

[5] = system: AS120; test: as above; details: P. falciparum in erythrocytes, SYBR Green DNA, 72 h; series mostly up to 28.7 µM
Method in brief: as §1

[6] = system: ATS189; test: as above; details: P. falciparum in erythrocytes, SYBR Green DNA, 72 h; series mostly up to 28.7 µM
Method in brief: as §1

[7] = system: CP185; test: as above; details: P. falciparum in erythrocytes, SYBR Green DNA, 72 h; series mostly up to 28.7 µM
Method in brief: as §1

[8] = system: CP191; test: as above; details: P. falciparum in erythrocytes, SYBR Green DNA, 72 h; series mostly up to 28.7 µM
Method in brief: as §1

[9] = system: CP192; test: as above; details: P. falciparum in erythrocytes, SYBR Green DNA, 72 h; series mostly up to 28.7 µM
Method in brief: as §1

[10] = system: CP194; test: as above; details: P. falciparum in erythrocytes, SYBR Green DNA, 72 h; series mostly up to 28.7 µM
Method in brief: as §1

[11] = system: CP201; test: as above; details: P. falciparum in erythrocytes, SYBR Green DNA, 72 h; series mostly up to 28.7 µM
Method in brief: as §1

[12] = system: CP203; test: as above; details: P. falciparum in erythrocytes, SYBR Green DNA, 72 h; series mostly up to 28.7 µM
Method in brief: as §1

[13] = system: CP247; test: as above; details: P. falciparum in erythrocytes, SYBR Green DNA, 72 h; series mostly up to 28.7 µM
Method in brief: as §1

[14] = system: CP286; test: as above; details: P. falciparum in erythrocytes, SYBR Green DNA, 72 h; series mostly up to 28.7 µM
Method in brief: as §1

[15] = system: CP291; test: as above; details: P. falciparum in erythrocytes, SYBR Green DNA, 72 h; series mostly up to 28.7 µM
Method in brief: as §1

[16] = system: P94_40; test: as above; details: P. falciparum in erythrocytes, SYBR Green DNA, 72 h; series mostly up to 28.7 µM
Method in brief: as §1

[17] = system: PC49; test: as above; details: P. falciparum in erythrocytes, SYBR Green DNA, 72 h; series mostly up to 28.7 µM
Method in brief: as §1

[18] = system: TAB109; test: as above; details: P. falciparum in erythrocytes, SYBR Green DNA, 72 h; series mostly up to 28.7 µM
Method in brief: as §1

[19] = system: TAB113; test: as above; details: P. falciparum in erythrocytes, SYBR Green DNA, 72 h; series mostly up to 28.7 µM
Method in brief: as §1

Chain of ATP-dependent 6-phosphofructokinase (Trypanosoma brucei brucei) (O15648 whole entry, looked up): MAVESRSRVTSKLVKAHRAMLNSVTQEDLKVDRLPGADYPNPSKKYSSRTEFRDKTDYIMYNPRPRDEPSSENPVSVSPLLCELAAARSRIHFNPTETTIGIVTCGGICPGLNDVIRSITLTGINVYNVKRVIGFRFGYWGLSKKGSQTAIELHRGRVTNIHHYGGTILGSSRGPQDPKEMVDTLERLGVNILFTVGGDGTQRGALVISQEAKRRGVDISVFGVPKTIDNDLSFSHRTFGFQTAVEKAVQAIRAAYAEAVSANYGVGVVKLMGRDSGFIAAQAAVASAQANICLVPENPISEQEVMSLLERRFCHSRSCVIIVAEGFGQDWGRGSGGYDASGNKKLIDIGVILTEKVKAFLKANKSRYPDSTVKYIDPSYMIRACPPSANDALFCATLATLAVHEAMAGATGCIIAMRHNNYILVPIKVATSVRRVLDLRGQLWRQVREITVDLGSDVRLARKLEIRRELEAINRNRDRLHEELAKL

CC(=O)OCC(=O)[C@@]1(O)CCC2C3CCC4=CC(=O)C=CC4(C)C3C(O)C[C@]21C (stereo not given in full)
inactive: Potency [1] | activity, negative = inhibition ([2]; parasite line A) 8.28% | activity, negative = inhibition ([2]; parasite line B) 10.3% | Potency [3] | Potency [4] | Potency [5] | Potency [6] | Potency [7] | Potency [8] | Potency [9] | Potency [10] | Potency [11] | Potency [12] | Potency [13] | Potency [14] | Potency [15] | Potency [16] | Potency [17] | Potency [18] | Potency [19]

C=C(NCc1ccccc1)c1ccccc1O
inactive: Potency [1] | activity, negative = inhibition ([2]; parasite line A) 12.8% | activity, negative = inhibition ([2]; parasite line B) 10.7% | Potency [3] | Potency [4] | Potency [5] | Potency [6] | Potency [7] | Potency [8] | Potency [9] | Potency [10] | Potency [11] | Potency [12] | Potency [13] | Potency [14] | Potency [15] | Potency [16] | Potency [17] | Potency [18] | Potency [19]

CC(=O)NC1[C@H](O)C[C@@](O)(C(=O)O)O[C@H]1[C@H](O)[C@H](O)CO (stereo not given in full)
inactive: Potency [1] | activity, negative = inhibition ([2]; parasite line A) 5.53% | activity, negative = inhibition ([2]; parasite line B) -8.73% | Potency [3] | Potency [4] | Potency [5] | Potency [6] | Potency [7] | Potency [8] | Potency [9] | Potency [10] | Potency [11] | Potency [12] | Potency [13] | Potency [14] | Potency [15] | Potency [16] | Potency [17] | Potency [18] | Potency [19]

NC(C(=O)O)c1ccc(O)cc1 (stereo not given)
inactive: Potency [1] | activity, negative = inhibition ([2]; parasite line A) 3.02% | activity, negative = inhibition ([2]; parasite line B) 9.1% | Potency [3] | Potency [4] | Potency [5] | Potency [6] | Potency [7] | Potency [8] | Potency [9] | Potency [10] | Potency [11] | Potency [12] | Potency [13] | Potency [14] | Potency [15] | Potency [16] | Potency [17] | Potency [18] | Potency [19]

C=CC1CN2CCC1CC2[C@@H](O)c1ccnc2ccc(OC)cc12 (stereo not given in full)
inactive: Potency [1]
active: Potency ([2]; parasite line A) 50.1 nM | Potency ([2]; parasite line B) 56.2 nM | Potency [3] 79.4 nM | Potency [4] 50.1 nM | Potency [5] 398 nM | Potency [6] 316 nM | Potency [7] 501 nM | Potency [8] 224 nM | Potency [9] 757 nM | Potency [10] 536 nM | Potency [11] 1070 nM | Potency [12] 426 nM | Potency [13] 1000 nM | Potency [14] 282 nM | Potency [15] 478 nM | Potency [16] 251 nM | Potency [17] 282 nM | Potency [18] 112 nM | Potency [19] 355 nM

CCCC[C@H](O)c1ccccc1
inactive: Potency [1] | activity, negative = inhibition ([2]; parasite line A) -2.26% | activity, negative = inhibition ([2]; parasite line B) -1.87% | Potency [3] | Potency [4] | Potency [5] | Potency [6] | Potency [7] | Potency [8] | Potency [9] | Potency [10] | Potency [11] | Potency [12] | Potency [13] | Potency [14] | Potency [15] | Potency [16] | Potency [17] | Potency [18] | Potency [19]

CC12C=CC(=O)C=C1[C@@H](F)CC1C2C(O)CC2(C)C1CC[C@]2(O)C(=O)CO (stereo not given in full)
inactive: Potency [1] | activity, negative = inhibition ([2]; parasite line A) 4.43% | activity, negative = inhibition ([2]; parasite line B) 5.63% | Potency [3] | Potency [4] | Potency [5] | Potency [6] | Potency [7] | Potency [8] | Potency [9] | Potency [10] | Potency [11] | Potency [12] | Potency [13] | Potency [14] | Potency [15] | Potency [16] | Potency [17] | Potency [18] | Potency [19]

CC(=O)NC1[C@H]([C@H](O)[C@H](O)CO)OC(C(=O)O)=C[C@H]1N=C(N)N (stereo not given in full)
inactive: Potency [1] | activity, negative = inhibition ([2]; parasite line A) 4.99% | activity, negative = inhibition ([2]; parasite line B) 6.49% | Potency [3] | Potency [4] | Potency [5] | Potency [6] | Potency [7] | Potency [8] | Potency [9] | Potency [10] | Potency [11] | Potency [12] | Potency [13] | Potency [14] | Potency [15] | Potency [16] | Potency [17] | Potency [18] | Potency [19]
